Source: PubChem BioAssay (NCATS)
Unmarked numbers belong to inactive results. Records with an inconclusive call do not appear. Where a call stands in place of a potency, no number is given. The source made the active and inactive calls. Unless noted, calls come from the whole dose curve; as a rule, active = well fitted curve in the direction sought with a large enough effect; inconclusive = small, poorly fitted or top-dose-only effect, or another doubt; inactive = no such curve, though single readings can be large; an effect the other way counts as inactive or inconclusive.

Assays:
UISO = experiment: qHTS assay to identify novel small-molecules to repurpose for Merkel cell carcinoma treatment (AID 1296009); conditions: MCC and control cell lines, CellTiter-Glo viability, 72 h; series mostly up to 46 µM; note: nearly all actives have a fitted effect of over 60% in size
Method in brief: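 Cells were treated for 72 hr at 37 degree celsius with compounds in 8- or 11-point dose response. Viability was read by CellTiter-Glo luminescence, normalized to no-cell (cytotoxicity) and DMSO controls.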

C33A = experiment: Primary qHTS to identify gynecologic anti-cancer compounds using libraries of approved drugs and bioactive compounds (AID 1345084); conditions: Gynecologic cancer cell panel viability, ATPlite luminescence, 48 h; series mostly up to 57.5 µM; note: nearly all actives have a fitted effect of over 55% in size
Method in brief: (§1)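 ATP-based viability (ATPlite), 1,000 cells/well, 16 h pre-incubation, 48 h compound at 37 C, 5% CO2, 15 min RT before read.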

CAOV3 = experiment: as above; conditions: Gynecologic cancer cell panel viability, ATPlite luminescence, 48 h; series mostly up to 57.5 µM
Method in brief: as §1

CASKI = experiment: as above; conditions: Gynecologic cancer cell panel viability, ATPlite luminescence, 48 h; series mostly up to 57.5 µM
Method in brief: as §1

Es-2 = experiment: as above; conditions: Gynecologic cancer cell panel viability, ATPlite luminescence, 48 h; series mostly up to 57.5 µM
Method in brief: as §1

HeLa = experiment: as above; conditions: Gynecologic cancer cell panel viability, ATPlite luminescence, 48 h; series mostly up to 57.5 µM
Method in brief: as §1

Hek293T = experiment: as above; conditions: Gynecologic cancer cell panel viability, ATPlite luminescence, 48 h, control line for the selectivity index; series mostly up to 57.5 µM
Method in brief: as §1

JEG-3 = experiment: as above; conditions: Gynecologic cancer cell panel viability, ATPlite luminescence, 48 h; series mostly up to 57.5 µM
Method in brief: as §1

PA-1 = experiment: as above; conditions: Gynecologic cancer cell panel viability, ATPlite luminescence, 48 h; series mostly up to 57.5 µM
Method in brief: as §1

SKOV3 = experiment: as above; conditions: Gynecologic cancer cell panel viability, ATPlite luminescence, 48 h; series mostly up to 57.5 µM
Method in brief: as §1

Tov-21-G = experiment: as above; conditions: Gynecologic cancer cell panel viability, ATPlite luminescence, 48 h; series mostly up to 57.5 µM
Method in brief: as §1

Tov112D = experiment: as above; conditions: Gynecologic cancer cell panel viability, ATPlite luminescence, 48 h; series mostly up to 57.5 µM
Method in brief: as §1

OV90 = experiment: as above; conditions: Gynecologic cancer cell panel viability, ATPlite luminescence, 48 h; series mostly up to 57.5 µM
Method in brief: as §1

[1] = Drug repurposing screens with cells derived from glioblastoma tumor samples (AID 1345199); conditions: GBM patient neurospheres viability, ATP luminescence, 48 h; at 45.9 µM (top of the series); tumour line D; note: nearly all actives have a fitted effect of over 40% in size; note: potency is the fitted concentration of half-maximal effect
Method in brief: (§2)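 Four patient lines of CD133+ GBM neurospheres were screened at several concentrations; hits were retested in those lines plus three slower-growing GBM lines, using 48-hour treatment and ATP-based viability.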

astro = experiment: as above; conditions: viability, ATP luminescence, 48 h; series mostly up to 45.9 µM
Method in brief: as §2

[2] = biological target: Nuclear receptor subfamily 1 group I member 2 (Rattus norvegicus) (UniProt Q9R1A7); experiment: qHTS assay for small molecule activators of the rat pregnane X receptor (rPXR) signaling pathway (AID 651751; call rule not given here); conditions: rPXR reporter cells, luciferase (One-Glo), 24 h
Nuclear receptor subfamily 1 group I member 2 (Rattus norvegicus), sequence (Q9R1A7 whole entry, looked up): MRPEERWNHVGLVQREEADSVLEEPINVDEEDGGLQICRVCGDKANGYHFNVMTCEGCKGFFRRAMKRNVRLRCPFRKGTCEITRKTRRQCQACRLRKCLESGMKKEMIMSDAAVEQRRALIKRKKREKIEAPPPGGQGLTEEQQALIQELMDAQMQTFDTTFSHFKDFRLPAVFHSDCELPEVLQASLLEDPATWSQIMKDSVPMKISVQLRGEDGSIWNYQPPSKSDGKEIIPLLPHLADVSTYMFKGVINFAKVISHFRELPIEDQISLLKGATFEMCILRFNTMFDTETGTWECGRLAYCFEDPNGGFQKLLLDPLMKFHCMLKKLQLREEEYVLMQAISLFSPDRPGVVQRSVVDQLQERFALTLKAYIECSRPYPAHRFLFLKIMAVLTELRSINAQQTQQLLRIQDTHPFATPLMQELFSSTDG

Structure (SMILES)	Potency (UISO)	Potency (C33A)	Potency (CAOV3)	Potency (CASKI)	Potency (Es-2)	Potency (HeLa)	Potency (Hek293T)	Potency (JEG-3)	Potency (PA-1)	Potency (SKOV3)	Potency (Tov-21-G)	Potency (Tov112D)	Potency (OV90)	activity, negative = cell killing [1] [%]	Potency (astro)	max response [2] [%]
CN1CCC(N(Cc2ccccc2)c2ccccc2)CC1	inactive	inactive	inactive	inactive	inactive	inactive	inactive	inactive	inactive	inactive	inactive	inactive				
O=C(CCl)c1ccc(Cl)cc1Cl	inactive	inactive	inactive	inactive	inactive	inactive	inactive	inactive	inactive	inactive	inactive	inactive	inactive	-23.6	12.6 µM (active)	-0.907
